Bioassay records deposited in PubChem by National Center for Advancing Translational Sciences (NCATS).
Marburg entry – Marburg virus entry inhibition | Marburg virus pseudotype entry/binding inhibition, cell-based | Potency, µM (top dose mostly 49.2 µM), without a hit: top-dose activity change, negative = inhibition, hits mostly inhibitors | hit rate 6.5% among 18,000 | AID 720532
Lassa entry – Lassa virus entry inhibition; hit rate 4.1% among 18,000; Lassa virus pseudotyped entry inhibition, cell-based qHTS; Potency, µM (titrated, usually from 49.2 µM), inactives show at the highest dose activity change, negative = inhibition, actives largely listed as inhibitors
The depositor's hits bear a star; ? = inconclusive; / = no result given; ! = not confirmed by another sample; [ ] = dose if it differs, or a comment. Shown are actives, neighbours in structure and some others; about 7.1% of the full set was active somewhere. The call rests on the fitted dose curve; tested in HEK293 cells. On the % scale 0 is the no-effect control and ±100 the full control effect; potency means the concentration at half of the fitted maximal effect.

SMILES	Marburg entry	Lassa entry
COc1cc2c(cc1OC)-c1cc3ccc(OC)c(OC)c3c[n+]1CC2	1.0%	-10.7%
CCNN	11.0%	-0.8%
O=S(=O)(O)c1cc(I)c(O)c2ncccc12	-19.5%	?
COc1ccc(COC(=O)NN=C2C[C@@H](O)[C@@H](O)[C@@H]3[C@H]4C(=O)N(c5cccc(Oc6ccccc6)c5)C(=O)[C@@H]4CC[C@H]23)cc1	9.0%[8.59 µM]	/
Cc1cc(C(=O)Nc2ccccc2-c2nc(CNC(=O)C3(C)CCCCC3)c(C)o2)c(C)o1	-30.4%	4.7%
CC(C)NC(=O)c1cn(C2CCC(NC(=O)C(C)(C)C)CC2)nn1 (centres undefined)	-19.9%	4.6%
CCN(Cc1ccncc1)Cc1ccc2c(c1)CN(C(=O)c1ccccc1)CCO2	?	-7.2%
CO[C@H]1C[C@@H]2CC[C@@H](C)[C@@](O)(O2)C(=O)C(=O)N2CCCC[C@H]2C(=O)OC([C@H](C)C[C@@H]2CC[C@@H](O)[C@H](OC)C2)CC(=O)[C@H](C)/C=C(\C)[C@@H](O)[C@@H](OC)C(=O)[C@H](C)C[C@H](C)/C=C/C=C/C=C/1C (some centres undefined)	35.5µM*!	28.2µM*!
FC(F)(F)c1ccccc1-c1ccc2ncnc(NC3CCNCC3)c2c1	11.2µM*	-18.6%
CC[C@@H]1CN2CCc3cc(OC)c(OC)cc3[C@H]2C[C@@H]1C[C@H]1NCCc2cc(OC)c(OC)cc21	?	0.316µM*
CCCCC/C=C\C/C=C\C/C=C\C/C=C\CCCC(=O)NCCO	8.6%	2.7%
COC(=O)c1cc(CNC(=O)c2cnsn2)cc(NC(=O)c2ccccc2OC)c1	4.9%	-4.2%
CC(C)(C)OC(=O)N[C@@H](Cc1c[nH]c2ccccc12)C(=O)O	10.5%	-5.6%
Fc1ccc(C(OCCN2CCN(CCCc3ccccc3)CC2)c2ccc(F)cc2)cc1	7.94µM*	14.1µM*!
COc1ccc(CCNc2ncnc3sc(C(=O)N(C)C)c(C)c23)cc1OC	?	3.2%
[O][C@H]1[C@@H](O)[C@@H](CO)O[C@@H](O[C@@H]2[C@@H]3OC[C@H]2O[C@H](O[C@@H]2[C@@H](O)[C@H](C[C@@H]4[C@@H]5OC[C@H]4O[CH][C@@H]5O)O[C@H](CO)[C@@H]2OS(=O)(=O)O)[C@@H]3OS(=O)(=O)O)[C@@H]1O	11.2µM*	-6.5%
O[C@@H]1[C@H](O)[C@H]2[C@@H](O)CCN2C[C@@H]1O	3.6%	0.9%
COC(=O)c1c(OCCN2CCCCC2)cc(=O)n2c1CCN(Cc1cccc3nccnc13)CC2	?	-7.7%
Oc1cc(O)c2c(c1)O[C@H](c1ccc(O)c(O)c1)[C@@H](O)C2	8.8%	-7.9%
Nc1ncnc2nc[nH]c12	17.2%	6.7%
FC(F)(F)c1cccc(N2CCNCC2)c1	28.2µM*	28.2µM*
CN[C@@H]1CCc2[nH]c3ccc(C(N)=O)cc3c2C1	7.8%	-12.3%
CC[C@H](c1ccc(O)cc1)[C@@H](CC)c1ccc(O)cc1	13.6%[17.8 µM]	?
CCCCCCCCCCCCCCCCOCCOCCOCCOCCOCCOCCOCCOCCOCCOCCOCCOCCOCCOCCOCCOCCOCCOCCOCCOCCO	?	15.8µM*
CN1CCN(C2=Nc3cc(Cl)ccc3Nc3ccccc32)CC1	10µM*	8.91µM*!
SMILES	Marburg entry	Lassa entry
Cc1ccc2c(-c3ccnc(Nc4ccccc4)n3)c(-c3ccc(F)cc3)nn2n1	3.53µM*	?
COc1ccc2cc1Oc1ccc(cc1)C[C@H]1c3cc(c(OC)cc3CCN1C)Oc1c(OC)c(OC)cc3c1[C@@H](C2)N(C)CC3	2.24µM*	?
CC[C@H](C)[C@H](NC(=O)CNC(=O)[C@H](CC(C)C)NC(=O)[C@H](CC(C)C)NC(=O)[C@H](CCC(N)=O)NC(=O)[C@H](CCC(N)=O)NC(=O)[C@H](CC(=O)O)NC(=O)[C@H](CCCCN)NC(=O)[C@H](CC(C)C)NC(=O)[C@H](Cc1ccc(O)cc1)NC(=O)[C@H](CCCNC(=N)N)NC(=O)[C@H](CCC(=O)O)NC(=O)[C@@H](NC(=O)[C@H](C)NC(=O)[C@H](CC(C)C)NC(=O)[C@@H](NC(=O)[C@@H](N)CCCNC(=N)N)[C@@H](C)CC)C(C)C)C(=O)N[C@@H](Cc1c[nH]c2ccccc12)C(=O)NCC(=O)N[C@@H](CS)C(=O)N[C@@H](CO)C(=O)O	-13.5%	-11.8%
COc1ccc(-c2nc3cc(C)ccc3cc2CN(C(=O)c2csc(C)n2)C2CC2)cc1OC	-6.2%	-5.2%
C#C[C@]1(O)CC[C@H]2[C@@H]3CCC4=CC(=O)CC[C@]4(C)[C@H]3CC[C@@]21C	24.9%	10.8%
O=C1[C@@H]2[C@H]3[C@H](O)[C@H](O)CC(=NOC[C@@H](O)COCc4ccco4)[C@H]3CC[C@H]2C(=O)N1C[C@@H]1CCCO1	3.6%[8.59 µM]	-13.7%[8.59 µM]
COC(=O)CC=C[C@@H](C)[C@H](O)c1ccccc1Br	-21.6%[8.59 µM]	-19.4%[8.59 µM]
C#C[C@]1(O)CC[C@H]2[C@@H]3CCC4=CCCC[C@@H]4[C@H]3C(=C)C[C@@]21CC	-11.5%	-26.1%
Cc1cccc2c(N3CCCC3)nc(CNS(=O)(=O)c3ccccc3F)nc12	?	4.6%
CCCCCCCCNC(C)C(O)c1ccc(SC(C)C)cc1 (centres undefined)	?	11.2µM*
COC1=CC(=O)C(O)=C/C1=C\C=C\c1ccccc1	15.8µM*	-24.8%
N=C(N)N1Cc2ccccc2C(O)C1 (centres undefined)	13.5%	0.2%
CCOc1ccc(-c2nc3ccc(-c4nc5ccc(N6CCN(C)CC6)cc5[nH]4)cc3[nH]2)cc1	10µM*	?
CC1=C(/C=C/C(C)=C/C=C/C(C)=C/C=C/C=C(C)/C=C/C=C(C)/C=C/C2=C(C)C[C@@H](O)CC2(C)C)C(C)(C)C[C@H](O)C1	8.6%	28.2µM*
O=C1c2c(O)ccc(O)c2C(=O)c2c(NCCNCCO)ccc(NCCNCCO)c21	0.1µM*	0.316µM*
Cc1c(C(=O)N2CCCCC2)sc2ncnc(NCCc3ccccn3)c12	17.7%	-26.3%
CCCCCCN1CCN(C2CN(CCc3ccccc3)S(=O)(=O)C2)CC1 (centres undefined)	16.6%	-32.0%
C/C=C/c1ccc(O)c(OC)c1	7.0%	-5.4%
COc1ccc2c(c1OC)C(=O)O[C@@H]2[C@H]1c2c(cc3c(c2OC)OCO3)CCN1C	?	-14.7%
